The nature of test [1]: qHTS assay to identify small molecule antagonists of the glucocorticoid receptor (GR) signaling pathway - cell viability counter screen (AID 720693). Further: nearly all actives have a fitted effect of over 55% in size. Further: potency means the concentration at half of the fitted maximal effect.
The nature of test [2]: qHTS assay for identifying genotoxic compounds that show differential cytotoxicity against isogenic chicken DT40 cell lines with known DNA damage response pathways - wild type cell line (AID 743012). Further: nearly all actives have a fitted effect of over 60% in size. Further: potency means the concentration at half of the fitted maximal effect. In short, it runs like this: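 Wild type DT40, 300 cells/well, ~0.5 h settle at 37 C/5% CO2; compounds in DMSO added by pintool; 40 h at 37 C/5% CO2; CellTiter-Glo, 30 min RT; luminescence.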

Test [3] is described as follows: qHTS assay for identifying genotoxic compounds that show differential cytotoxicity against isogenic chicken DT40 cell lines with known DNA damage response pathways - Rev3 mutant cell line (AID 743014). Further: nearly all actives have a fitted effect of over 55% in size. Further: potency means the concentration at half of the fitted maximal effect.
Test [4] in a line: qHTS assay to identify small molecule antagonists of the androgen receptor (AR) signaling pathway using the MDA cell line - cell viability counter screen (AID 743041; further: nearly all actives have a fitted effect of over 45% in size; further: potency means the concentration at half of the fitted maximal effect). In short, it runs like this: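 Same-well cytotoxicity was assessed by CellTiter-Fluor in MDA-kb2 AR-luc cells after 16 h of compound treatment under R1881 agonism.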
Test [5] is described as follows: qHTS assay to identify small molecule antagonists of the thyroid receptor (TR) signaling pathway - cell viability counter screen (AID 743064). Further: nearly all actives have a fitted effect of over 50% in size. Further: potency means the concentration at half of the fitted maximal effect. In short, it runs like this:
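Fluorescence from CellTiter-Fluor, added after 23.5 h exposure at 37 °C, reported viability of GH3.TRE-Luc cells co-treated with compound and 1 nM T3. Measured in the same wells as the luciferase TR readout.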

Test [6] has as its system thyroid hormone receptor (rat, GH3 cells). As to the kind of experiment: qHTS assay to identify small molecule agonists of the thyroid receptor (TR) signaling pathway (AID 743066; calls by dose curve; further: potency means the concentration at half of the fitted maximal effect).
The target of test [7] is Estrogen receptor (Homo sapiens) (UniProt P03372). As to the kind of experiment: qHTS assay to identify small molecule antagonists of the estrogen receptor alpha (ER-alpha) signaling pathway (AID 743069; active means well fitted curve in the direction sought with a large enough effect in the signal ratio in the repeat runs, not every such curve was filed as active; inconclusive means weak or mixed curves, or effect the other way; inactive means no such curve, though single readings can be large or run the other way; the % refers to the signal ratio; further: potency means the concentration at half of the fitted maximal effect). In a few lines:
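Reporter cells (ER-alpha-bla, HEK293 background) are conditioned overnight in stripped-serum medium (2% charcoal-stripped FBS). Compound and 17beta-estradiol exposure runs 18 hr at 37C, 5% CO2.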

The nature of test [8]: qHTS assay to identify small molecule antagonists of the estrogen receptor alpha (ER-alpha) signaling pathway - cell viability counter screen (AID 743074; calls by dose curve;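 further: HEK293 cells carrying ER-alpha-UAS-bla reporter stimulated with 17beta-estradiol; nearly all actives have a fitted effect of over 45% in size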; further: potency means the concentration at half of the fitted maximal effect).
The target in test [9] is Estrogen receptor (Homo sapiens) (UniProt P03372). As to the kind of experiment: qHTS assay to identify small molecule agonists of the estrogen receptor alpha (ER-alpha) signaling pathway (AID 743075; calls by dose curve;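 further: HEK293 GripTite cells with ER-alpha and UAS-driven beta-lactamase reporter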). The conditions noted are these: HEK293 ER-alpha-UAS-bla, beta-lactamase FRET ratio, 18 h; activation: at 70.1 µM (top of the series).
Chain of Estrogen receptor (Homo sapiens) (P03372 whole entry, looked up): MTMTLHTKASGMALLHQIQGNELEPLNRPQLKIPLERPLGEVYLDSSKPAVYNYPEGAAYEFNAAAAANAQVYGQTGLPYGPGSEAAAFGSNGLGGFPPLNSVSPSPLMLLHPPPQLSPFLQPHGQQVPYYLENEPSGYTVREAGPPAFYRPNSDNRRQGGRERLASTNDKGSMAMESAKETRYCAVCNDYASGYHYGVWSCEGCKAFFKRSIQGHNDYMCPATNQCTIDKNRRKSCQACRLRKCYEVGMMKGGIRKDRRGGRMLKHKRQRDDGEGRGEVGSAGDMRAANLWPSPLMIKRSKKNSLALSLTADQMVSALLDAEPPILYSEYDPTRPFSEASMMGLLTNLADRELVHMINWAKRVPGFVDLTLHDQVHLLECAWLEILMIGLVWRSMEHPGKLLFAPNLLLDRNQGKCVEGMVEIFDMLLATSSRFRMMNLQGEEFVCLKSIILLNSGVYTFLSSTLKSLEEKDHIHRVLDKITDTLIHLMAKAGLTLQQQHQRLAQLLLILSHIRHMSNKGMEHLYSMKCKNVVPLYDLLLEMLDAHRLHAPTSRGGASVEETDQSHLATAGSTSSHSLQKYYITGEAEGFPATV
The target is the same in test [10]. As to the kind of experiment: qHTS assay to identify small molecule agonists of the estrogen receptor alpha (ER-alpha) signaling pathway using the BG1 cell line (AID 743079). Further: nearly all actives have a fitted effect of over 20% in size. To be noted: BG1Luc4E2 cells, ERE-luciferase agonist, 22 h; at 70.3 µM (top of the series).
Test [11] is described as follows: qHTS assay to identify small molecule antagonists of the estrogen receptor alpha (ER-alpha) signaling pathway using the BG1 cell line (AID 743080; calls by dose curve;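 further: BG1 cells stimulated with 17beta-estradiol alongside compound; nearly all actives have a fitted effect of over 25% in size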). In short, it runs like this: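 Seeding, 24 h rest, compound transfer from DMSO, 17beta-estradiol addition, 21.5 h incubation, CellTiter-Fluor (30 min, 37 C), then ONE-Glo (30 min, room temperature): this sequence was run on BG1-Luc-4E2 reporter cells.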

The nature of test [12]: qHTS assay to identify small molecule antagonists of the estrogen receptor alpha (ER-alpha) signaling pathway using the BG1 cell line - cell viability counter screen (AID 743081).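 Further: compound given together with 17beta-estradiol as the ER stimulus; nearly all actives have a fitted effect of over 45% in size.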
Test [13] is described as follows: qHTS assay to identify small molecule antagonists of the androgen receptor (AR) signaling pathway - cell viability counter screen (AID 743033; further: nearly all actives have a fitted effect of over 45% in size).
The target of the next test is Aromatase (Homo sapiens) (UniProt P11511). As to the kind of experiment: qHTS assay to identify aromatase inhibitors (AID 743083). Further: nearly all actives have a fitted effect of over 55% in size. Further: potency means the concentration at half of the fitted maximal effect.
Chain of Aromatase (Homo sapiens) (P11511 whole entry, looked up): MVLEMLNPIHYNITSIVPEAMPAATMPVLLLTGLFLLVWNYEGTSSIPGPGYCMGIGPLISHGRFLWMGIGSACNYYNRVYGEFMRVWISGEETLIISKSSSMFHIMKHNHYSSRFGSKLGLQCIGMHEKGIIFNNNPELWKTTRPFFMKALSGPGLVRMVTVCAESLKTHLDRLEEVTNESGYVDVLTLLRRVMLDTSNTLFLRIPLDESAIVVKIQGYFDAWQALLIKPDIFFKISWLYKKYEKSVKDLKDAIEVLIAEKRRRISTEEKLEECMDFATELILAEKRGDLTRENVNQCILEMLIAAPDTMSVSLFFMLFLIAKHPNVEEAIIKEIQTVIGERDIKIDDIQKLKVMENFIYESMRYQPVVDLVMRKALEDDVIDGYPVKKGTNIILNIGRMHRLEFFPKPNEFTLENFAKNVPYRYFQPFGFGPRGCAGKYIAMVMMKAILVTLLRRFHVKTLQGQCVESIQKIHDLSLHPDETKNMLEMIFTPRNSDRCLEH
For test [14], the target named is Androgen receptor (Homo sapiens) (UniProt P10275). As to the kind of experiment: qHTS assay to identify small molecule agonists of the androgen receptor (AR) signaling pathway using the MDA cell line (AID 743040; further: nearly all actives have a fitted effect of over 20% in size). In a few lines: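 Human breast carcinoma MDA-kb2 reporter cells (MMTV-luc, AR/GR elements) were treated for 16 h at 37C in 0% CO2 following a 5 h settling period. Signal was quantified by ONE-Glo luminescence.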
Chain of Androgen receptor (Homo sapiens) (P10275 whole entry, looked up): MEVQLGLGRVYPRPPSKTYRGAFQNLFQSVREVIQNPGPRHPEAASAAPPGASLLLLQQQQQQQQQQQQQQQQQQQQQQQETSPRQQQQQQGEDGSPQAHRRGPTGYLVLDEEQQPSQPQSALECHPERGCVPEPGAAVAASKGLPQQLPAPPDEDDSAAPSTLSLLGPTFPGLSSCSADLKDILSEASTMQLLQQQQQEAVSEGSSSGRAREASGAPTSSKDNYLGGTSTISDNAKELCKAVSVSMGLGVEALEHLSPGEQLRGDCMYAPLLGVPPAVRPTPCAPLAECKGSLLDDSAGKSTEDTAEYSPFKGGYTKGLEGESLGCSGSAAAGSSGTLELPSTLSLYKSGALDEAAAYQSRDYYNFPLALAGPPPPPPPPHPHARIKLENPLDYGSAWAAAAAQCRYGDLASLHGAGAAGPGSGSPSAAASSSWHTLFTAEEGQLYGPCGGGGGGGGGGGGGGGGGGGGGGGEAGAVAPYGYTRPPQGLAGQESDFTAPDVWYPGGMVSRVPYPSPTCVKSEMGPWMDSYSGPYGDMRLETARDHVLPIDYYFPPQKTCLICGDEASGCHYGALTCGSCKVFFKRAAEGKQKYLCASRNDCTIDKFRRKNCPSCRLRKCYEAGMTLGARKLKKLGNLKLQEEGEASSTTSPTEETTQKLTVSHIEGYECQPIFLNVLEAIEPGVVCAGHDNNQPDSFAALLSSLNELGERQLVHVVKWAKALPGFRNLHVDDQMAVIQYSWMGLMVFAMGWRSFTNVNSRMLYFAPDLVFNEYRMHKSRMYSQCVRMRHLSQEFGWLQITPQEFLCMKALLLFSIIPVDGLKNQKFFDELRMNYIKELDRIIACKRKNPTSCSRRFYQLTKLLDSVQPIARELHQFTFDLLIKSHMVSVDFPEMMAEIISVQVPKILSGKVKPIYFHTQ

The target is the same in test [15]. As to the kind of experiment: qHTS assay to identify small molecule antagonists of the androgen receptor (AR) signaling pathway using the MDA cell line (AID 743042; further: nearly all actives have a fitted effect of over 55% in size; further: potency means the concentration at half of the fitted maximal effect). In short, it runs like this:
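MDA-kb2 breast carcinoma cells carrying MMTV-luciferase (AR/GR responsive) were co-treated with compounds and the agonist R1881 for 16 h at 37C. Inhibition read as ONE-Glo luminescence; CellTiter-Fluor fluorescence measured in parallel for cytotoxicity.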

A short description of test [16]: qHTS assay to identify small molecule antagonists of the thyroid receptor (TR) signaling pathway (AID 743065). Further: nearly all actives have a fitted effect of over 55% in size. Further: potency means the concentration at half of the fitted maximal effect. In short, it runs like this:
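GH3.TRE-Luc rat pituitary cells (two TREs driving luciferase) were dosed with compound, then stimulated with 1 nM T3 (final) for 23.5 h at 37 C. ONE-Glo luminescence was the read-out, with CellTiter-Fluor fluorescence as the cytotoxicity counter-screen.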

Test [17] in a line: qHTS assay for identifying genotoxic compounds that show differential cytotoxicity against isogenic chicken DT40 cell lines with known DNA damage response pathways - Rad54/Ku70 mutant cell line (AID 743015). Further: nearly all actives have a fitted effect of over 60% in size. Further: potency means the concentration at half of the fitted maximal effect.
In test [18] the target is Androgen receptor (Homo sapiens) (UniProt P10275). As to the kind of experiment: qHTS assay to identify small molecule antagonists of the androgen receptor (AR) signaling pathway (AID 743035; active means well fitted inhibition curve with a large enough effect in the signal ratio in the repeat runs, not every such curve was filed as active; inconclusive means weak or mixed curves, or effect the other way; inactive means no such curve, though single readings can be large or run the other way; the % refers to the signal ratio). In short, it runs like this: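 Fluorescence from a beta-lactamase FRET substrate (LiveBLAzer B/G, 2 h, room temperature) measured inhibition of R1881-stimulated signaling in GeneBLAzer AR-UAS-bla HEK293 cells exposed to compound for 16 h at 37C.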

The target is the same in test [19]. As to the kind of experiment: qHTS assay to identify small molecule agonists of the androgen receptor (AR) signaling pathway (AID 743036; active means well fitted activation curve with a large enough effect in the signal ratio in the repeat runs, with a control signal flat, not every such curve was filed as active; inconclusive means weak or mixed curves, or effect the other way; inactive means no such curve, though single readings can be large or run the other way; the % refers to the signal ratio). In short, it runs like this:
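Fluorescence from a beta-lactamase FRET substrate served as read-out in AR-UAS-bla GripTite HEK293 cells. Cells were treated with DMSO-dissolved compounds for 16 h at 37C, then with LiveBLAzer B/G substrate for 2 h at room temperature.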

Several values for one entry are separate records, joined by “and”; a condition that tells them apart may be missing. Identical values can stand only once. Some structures have more than one record in an assay (separate samples or runs), and their calls can disagree. Activity calls are given as the source filed them. Unless noted, the call rests on the fitted dose curve; in most records, active means well fitted curve in the direction sought with a large enough effect in the repeat runs; inconclusive means weak or mixed curves; inactive means no such curve, though single readings can be large; an effect the other way counts as inactive or inconclusive.

This is an account of results in PubChem BioAssay (Tox21).
On the % scale 0 is the no-effect control and ±100 the full control effect.

Take `Cc1ccc2oc(CN(Cc3ccccc3)C(=O)Nc3c(F)cc(F)cc3F)c(-c3ccc(Cl)cc3)c2c1`: the Potency result in test [1], in [4], in [5], in test [6], in [7] and in [8] was “inactive” each time. In addition, the Potency result in test [9], in test [11] and in test [12] was “inactive” in each case. In addition, the Potency in test [2] was 18.7 µM (active); in [3], 13.3 µM (active). Further, in test [10], the activation was -12.5% (inactive).

In the case of `C1CCCC1`, the Potency result in [1], in test [2], in test [3], in test [13], in test [4] and in test [5] was “inactive” each time. Besides, the Potency result (in [6]; in test [8]; in test [12]; with Aromatase (Homo sapiens)) was “inactive” in each case.

As to `COc1ccc(C(=O)/C(Br)=C\C(=O)O)cc1`, the Potency entry in [1], in test [13], in [14], in test [6], in [8] and in test [9] was “inactive” throughout. Further, in [12], the Potency entry is “inactive”. The Potency entry in [2] is “inactive and 3.86 µM (active)”; in test [3], “inactive and 6.11 µM (active)”; in test [15], 23.7 µM (active) and 30.6 µM (active); in test [5], 21.7 µM (active); with Aromatase (Homo sapiens), 48.6 µM (active). Besides, the activation in [10] was 0.472% (inactive).

For the compound `CCN(Cc1cccnc1)C(=O)c1cccc(Cl)c1[C@]1(C)C(=O)N(Cc2ccc(OC)cc2OC)c2ccc(Cl)cc21`, the Potency result in [1], in test [14], in test [6] and in test [8] was “inactive” throughout. Also, the Potency was 5.09 µM (active) in test [2]; 7.19 µM (active) in test [3]; 12.8 µM (active) in test [15]; 4.54 µM (active) in test [5]; 2.55 µM (active) in [16]; 16.1 µM (active) with Aromatase (Homo sapiens).

For `CC(C)n1nc(-c2cc3cc(O)ccc3[nH]2)c2c(N)ncnc21`, the Potency in test [1] is 9.52 µM (active); in test [2], 0.841 µM (active); in test [3] it was 2.37 µM (active); in test [17] it was 0.944 µM (active); in [5], 0.106 µM (active); in test [16], 0.0944 µM (active). In addition, in the test with Aromatase (Homo sapiens), the Potency is 0.335 µM (active). For the same compound, in test [9], the Potency result was “inactive”.

Turning to `NC(=O)NS(=O)(=O)c1ccc(N)cc1`, the Potency result in [1], in test [2], in test [17], in test [4], in test [5] and in test [16] was “inactive” each time. The Potency result (in test [6]; in test [7]; in [8]; in test [9]; in [11]; with Aromatase (Homo sapiens)) was “inactive” each time.

For the compound `CC(C)(C)CC(C)(C)c1ccc(O)c(Cc2ccc(Cl)cc2Cl)c1`, the Potency in [1] is 10.7 µM (active); in [2], 26.6 µM (active); in test [17] it was 26.6 µM (active); in [5], 6.68 µM (active); in test [6] it was 2.11 µM (active); in test [8], 23.9 µM (active). The Potency entry (in test [13]; in test [18]; in test [14]; in test [4]; in test [15]; with Aromatase (Homo sapiens)) was “inactive” in each case.

Turning to `C[n+]1ccn(Cc2ccccc2)c1`, the Potency entry in test [1], in test [2], in test [13], in test [5], in [16] and in [6] was “inactive” throughout. The Potency entry (in test [7]; in test [9]; in test [12]; with Aromatase (Homo sapiens)) was “inactive” throughout.

`Oc1ccc2c(c1)-c1ccccc1C2`: the Potency entry in test [1], in test [19], in test [14], in test [15], in [5] and in test [6] was “inactive” in each case. For the same compound, the Potency entry in test [8] and in test [12] was “inactive” in each case. For the same compound, the Potency in test [3] is 54.5 µM (active).

For `CC(C)C(C)(C)C(C)(C)C(C)(C)S`, the Potency entry in test [1], in test [2], in [14], in test [15], in test [6] and in test [7] was “inactive” in each case. The Potency result in test [9], in [11] and in test [12] was “inactive” in each case. Besides, the activation in test [10] is 4.61% (inactive).

`CCC1OCC(COc2ccc(Oc3ccccc3)cc2)O1` (stereo unspecified): the Potency entry in test [1], in [3], in test [13], in [4], in [5] and in test [8] was “inactive” each time. For the same compound, the Potency entry (in test [12]; with Aromatase (Homo sapiens)) was “inactive” in each case.

As to `CCc1oc2ccccc2c1C(=O)c1cc(Br)c(O)c(Br)c1`, the Potency is 13.4 µM (active) in [1], 26.6 µM (active) in test [16] and 10.7 µM [inconclusive] (active) in [7]. Also, the Potency result in test [13], in [14], in [15], in test [6], in [8] and in test [9] was “inactive” throughout. For the same compound, the Potency entry (in [11]; in test [12]; with Aromatase (Homo sapiens)) was “inactive” throughout. For the same compound, in [10], the activation was -23.9% (inactive).

On to `O=C(Nc1ccc(Oc2ccc(Cl)cc2)c(Cl)c1)c1cc(I)cc(I)c1O`, for which the Potency was 6.01 µM (active) in [1], 29.8 µM (active) in test [16] and 6.01 µM (active) in test [8]. The Potency result (in test [3]; in test [17]; in test [13]; in test [4]; in test [12]; in the test with Aromatase (Homo sapiens)) was “inactive” in each case.

Regarding `Cc1cc(O)c2ccccc2c1O`, the Potency result in [1], in [13], in test [18], in test [14], in test [15] and in test [7] was “inactive” throughout. The Potency entry (in [8]; in test [12]; with Aromatase (Homo sapiens)) was “inactive” each time. Moreover, the Potency in [2] was 29.8 µM (active); in [17], 29.8 µM (active); in [16], 33.5 µM (active). Further, the activation in test [10] is -13.8% (inactive).

As to `OCCCCCCCCCCCCBr`, the Potency entry (in test [1]; in [4]; in test [6]; in [8]; in test [12]; with Aromatase (Homo sapiens)) was “inactive” each time. The Potency in test [3] was 3.92 µM (active); in test [17] it was 5.53 µM (active).

With `CNCc1cc(F)ccc1Oc1ccc(Cl)c(Cl)c1`, the Potency entry in test [1], in [8], in test [9] and in test [12] was “inactive” each time. Besides, the Potency was 13.7 µM (active) in test [2], 30.6 µM (active) in [5] and 30.6 µM (active) in [16].

In the case of `CCCN(CCC)c1c([N+](=O)[O-])cc(C(F)(F)F)c(N)c1[N+](=O)[O-]`, the Potency is 48.9 µM (active) in test [1]; 12.2 µM (active) in [2]; 12.2 µM (active) in [17]; 60.9 µM (active) in test [4]; 13.6 µM (active) in test [5]; 13.6 µM (active) in [16]. The Potency in the test with Aromatase (Homo sapiens) is 15.3 µM (active).
